Assay results published in PubChem BioAssay AID1159580 (chemical genetic matrix, 2015).
The whole screen tested about 5,500 compounds, of which about 2,000 (36%) were called active. Inconclusive results (about 18%) are left out. Rule as the data show it: active = normalized growth mostly below about 0.91 (no sharp cut-off); inconclusive = no clear call, values can overlap the other calls; inactive = mostly above about 0.92. This is one part of the list.

Test: chemical genetic growth profiling, strain panel (AID 1159580);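 also: tested at 20 µM; growth read once vehicle control cultures reached saturation at 30 °C; 1 = growth at the plate median or of vehicle wells; lower values mean less growth of the strain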
Settings: growth OD
[1] = S. cerevisiae deletion strains, locus YDL101C, strain DUN1, hits give low values
[2] = S. cerevisiae deletion strains, locus YHR030C, strain SLT2, hits give low values

Measured: normalized growth

CC(C)(C)C(=O)c1sc2sc(C(=O)C(C)(C)C)c(N)c2c1N
active: S. cerevisiae deletion strains, locus YFR019W, strain FAB1, hits give low values 0.47 | [2] 0.152 | S. cerevisiae deletion strains, locus YHR079C, strain IRE1, hits give low values 0.274 | S. cerevisiae deletion strains, locus YLR113W, strain HOG1, hits give low values 0.663 | S. cerevisiae deletion strains, locus YOL136C, strain PFK27, hits give low values 0.6 | S. cerevisiae deletion strains, locus YPL204W, strain HRR25, hits give low values 0.646 | S. cerevisiae deletion strains, locus YPL256C, strain CLN2, hits give low values 0.326
inactive: S. cerevisiae deletion strains, locus YAR019C, strain CDC15, hits give low values 0.993 | S. cerevisiae deletion strains, locus YBL105C, strain PKC1, hits give low values 0.992 | S. cerevisiae deletion strains, locus YBR135W, strain CKS1, hits give low values 0.984 | S. cerevisiae deletion strains, locus YBR136W, strain MEC1, hits give low values 0.984 | S. cerevisiae deletion strains, locus YBR160W, strain CDC28, hits give low values 0.994 | S. cerevisiae deletion strains, locus YDL017W, strain CDC7, hits give low values 0.993 | S. cerevisiae deletion strains, locus YDL028C, strain MPS1, hits give low values 0.992 | [1] 0.981 | S. cerevisiae deletion strains, locus YDL108W, strain KIN28, hits give low values 0.989 | S. cerevisiae deletion strains, locus YDL132W, strain cdc53, hits give low values 0.975 | S. cerevisiae deletion strains, locus YDL214C, strain PRR2, hits give low values 0.835 | S. cerevisiae deletion strains, locus YDR052C, strain DBF4, hits give low values 0.999 | S. cerevisiae deletion strains, locus YDR054C, strain cdc34, hits give low values 0.983 | S. cerevisiae deletion strains, locus YDR226W, strain ADK1, hits give low values 0.976 | S. cerevisiae deletion strains, locus YDR477W, strain SNF1, hits give low values 0.875 | S. cerevisiae deletion strains, locus YER123W, strain YCK3, hits give low values 0.752 | S. cerevisiae deletion strains, locus YER133W, strain GLC7, hits give low values 0.862 | S. cerevisiae deletion strains, locus YFL009W, strain cdc4, hits give low values 0.988 | S. cerevisiae deletion strains, locus YFL029C, strain CAK1, hits give low values 0.991 | S. cerevisiae deletion strains, locus YFR003C, strain YPI1, hits give low values 0.997 | S. cerevisiae deletion strains, locus YFR028C, strain CDC14, hits give low values 0.982 | S. cerevisiae deletion strains, locus YGR040W, strain KSS1, hits give low values 0.879 | S. cerevisiae deletion strains, locus YGR052W, strain FMP48, hits give low values 0.689 | S. cerevisiae deletion strains, locus YGR092W, strain DBF2, hits give low values 0.894 | S. cerevisiae deletion strains, locus YHR082C, strain KSP1, hits give low values 0.62 | S. cerevisiae deletion strains, locus YHR205W, strain SCH9, hits give low values 0.872 | S. cerevisiae deletion strains, locus YIL147C, strain SLN1, hits give low values 0.995 | S. cerevisiae deletion strains, locus YJL095W, strain BCK1, hits give low values 0.52 | S. cerevisiae deletion strains, locus YJL128C, strain PBS2, hits give low values 0.931 | S. cerevisiae deletion strains, locus YJL157C, strain FAR1, hits give low values 0.785 | S. cerevisiae deletion strains, locus YJR016C, strain ILV3, hits give low values 0.99 | S. cerevisiae deletion strains, locus YJR066W, strain TOR1 (second series), hits give low values 0.823 | S. cerevisiae deletion strains, locus YJR066W, strain TOR1, hits give low values 0.589 | S. cerevisiae deletion strains, locus YKL048C, strain ELM1, hits give low values 0.983 | S. cerevisiae deletion strains, locus YKL067W, strain YNK1, hits give low values 0.902 | S. cerevisiae deletion strains, locus YKL101W, strain HSL1, hits give low values 0.962 | S. cerevisiae deletion strains, locus YKL193C, strain SDS22, hits give low values 0.987 | S. cerevisiae deletion strains, locus YKL203C, strain TOR2, hits give low values 0.936 | S. cerevisiae deletion strains, locus YLR133W, strain CKI1, hits give low values 0.888 | S. cerevisiae deletion strains, locus YLR403W, strain SFP1, hits give low values 0.851 | S. cerevisiae deletion strains, locus YML070W, strain DAK1, hits give low values 0.704 | S. cerevisiae deletion strains, locus YMR001C, strain CDC5, hits give low values 0.993 | S. cerevisiae deletion strains, locus YMR205C, strain PFK2 (second series), hits give low values 0.965 | S. cerevisiae deletion strains, locus YMR277W, strain FCP1, hits give low values 0.989 | S. cerevisiae deletion strains, locus YNL006W, strain LST8, hits give low values 0.999 | S. cerevisiae deletion strains, locus YNL020C, strain ARK1, hits give low values 0.892 | S. cerevisiae deletion strains, locus YNL161W, strain CBK1, hits give low values 0.994 | S. cerevisiae deletion strains, locus YNL183C, strain NPR1, hits give low values 0.855 | S. cerevisiae deletion strains, locus YNL207W, strain RIO2, hits give low values 0.989 | S. cerevisiae deletion strains, locus YNL222W, strain SSU72, hits give low values 0.993 | S. cerevisiae deletion strains, locus YNL307C, strain MCK1 (second series), hits give low values 0.97 | S. cerevisiae deletion strains, locus YOL078W, strain AVO1, hits give low values 0.987 | S. cerevisiae deletion strains, locus YOR061W, strain CKA2, hits give low values 0.915 | S. cerevisiae deletion strains, locus YOR119C, strain RIO1, hits give low values 1.01 | S. cerevisiae deletion strains, locus YOR231W, strain MKK1, hits give low values 0.682 | S. cerevisiae deletion strains, locus YOR329C, strain SCD5, hits give low values 0.991 | S. cerevisiae deletion strains, locus YPL031C, strain PHO85, hits give low values 0.804 | S. cerevisiae deletion strains, locus YPL153C, strain RAD53, hits give low values 0.692 | S. cerevisiae deletion strains, locus YPL209C, strain IPL1, hits give low values 0.993 | S. cerevisiae deletion strains, locus YPR025C, strain CCL1, hits give low values 0.991 | S. cerevisiae deletion strains, locus YPR106W, strain ISR1, hits give low values 0.995 | S. cerevisiae deletion strains, locus YPR111W, strain DBF20, hits give low values 0.99 | S. cerevisiae deletion strains, strain NNK1, hits give low values 0.996 | S. cerevisiae deletion strains, strain TSCII, hits give low values 0.994

CC(C)(C)c1ccc(-c2cc(N)c(C(N)=O)s2)cc1
inactive: S. cerevisiae deletion strains, locus YAL013W, strain DEP1, hits give low values 0.978 | S. cerevisiae deletion strains, locus YBR229C, strain ROT2, hits give low values 0.997 | S. cerevisiae deletion strains, locus YCL061C, strain MRC1, hits give low values 1.01 | [1] 1.01 | S. cerevisiae deletion strains, locus YDR150W, strain NUM1, hits give low values 0.974 | S. cerevisiae deletion strains, locus YEL061C, strain CIN8, hits give low values 0.967 | S. cerevisiae deletion strains, locus YGR078C, strain PAC10, hits give low values 1.01 | [2] 0.761 | S. cerevisiae deletion strains, locus YHR087W, strain rtc3, hits give low values 1.02 | S. cerevisiae deletion strains, locus YJR043C, strain POL32, hits give low values 0.979 | S. cerevisiae deletion strains, locus YJR075W, strain HOC1, hits give low values 1 | S. cerevisiae deletion strains, locus YKL190W, strain CNB1, hits give low values 1 | S. cerevisiae deletion strains, locus YLR039C, strain RIC1, hits give low values 0.93 | S. cerevisiae deletion strains, locus YLR058C, strain SHM2 (second series), hits give low values 1.01 | S. cerevisiae deletion strains, locus YLR085C, strain ARP6, hits give low values 0.987 | S. cerevisiae deletion strains, locus YLR262C, strain YPT6, hits give low values 0.827 | S. cerevisiae deletion strains, locus YML094W, strain GIM5, hits give low values 1.01 | S. cerevisiae deletion strains, locus YMR219W, strain ESC1, hits give low values 0.996 | S. cerevisiae deletion strains, locus YMR263W, strain SAP30, hits give low values 0.967 | S. cerevisiae deletion strains, locus YMR307W, strain GAS1, hits give low values 0.881 | S. cerevisiae deletion strains, locus YNL153C, strain GIM3, hits give low values 1 | S. cerevisiae deletion strains, locus YNL298W, strain CLA4 (second series), hits give low values 0.966 | S. cerevisiae deletion strains, locus YNL322C, strain KRE1, hits give low values 0.985 | S. cerevisiae deletion strains, locus YNR030W, strain Alg12, hits give low values 0.942 | S. cerevisiae deletion strains, locus YOL006C, strain TOP1, hits give low values 0.946 | S. cerevisiae deletion strains, locus YPL055C, strain LGE1, hits give low values 0.916 | S. cerevisiae deletion strains, locus YPL241C, strain CIN2, hits give low values 0.983 | S. cerevisiae deletion strains, locus YPR135W, strain CTF4, hits give low values 0.783 | S. cerevisiae strains, strain wild type, hits give low values 0.989
